# Screening results as filed in PubChem BioAssay.
# An excerpt weighted towards active compounds, which were near 21% of everything screened.
# ClpP mod: qHTS Assay for Activators of ClpP. ATP-dependent Clp protease proteolytic subunit (Bacillus subtilis (strain 168)), P80244. purified B. subtilis ClpP, FRET peptide cleavage, 20 min. Potency, µM (titrated, usually from 57.5 µM), for inactives: at the highest dose activity change, negative = active. 1.9% of 340,000 active. AID 651965, 2013; active = well fitted falling curve with a large enough effect; inconclusive = small, poorly fitted or top-dose-only effect; inactive = no such curve, though single readings can be large or run the other way; note: potency is the fitted concentration of half-maximal effect; the source files actives as falling curves though it sought activators and does not explain the sign; nearly all actives have a fitted effect of over 65% in size
# Target sequence (P80244 whole entry, looked up): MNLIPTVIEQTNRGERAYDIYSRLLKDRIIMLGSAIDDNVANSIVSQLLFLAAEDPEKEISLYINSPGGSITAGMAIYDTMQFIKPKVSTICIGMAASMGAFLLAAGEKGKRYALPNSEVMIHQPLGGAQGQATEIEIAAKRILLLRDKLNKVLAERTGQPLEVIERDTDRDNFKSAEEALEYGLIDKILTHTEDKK
#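 FRET quenching reversal measured ClpP activation: 10 microg/mL B. subtilis ClpP at pH 8 with the FRET-FV decapeptide, read at 430 nm after 320 nm excitation. The 20-min minus 0-min signal was scaled between DMSO/no-enzyme wells and ADEP (5.8 microM final).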
# DT40 TDP1 no CPT: qHTS for Inhibitors of human tyrosyl-DNA phosphodiesterase 1 (TDP1): qHTS in cells in absence of CPT; DT40 Tdp1-/- hTDP1 cells, no CPT, ATP luminescence, 48 h; Potency, µM (top dose mostly 46.2 µM), inactives show at the highest dose activity change, negative = growth inhibition, usual class: inhibitors; 15% of 420,000 active; note: potency is the fitted concentration of half-maximal effect; % is set by controls: 0 for no effect and ±100 for the full control effect; nearly all actives have a fitted effect of over 55% in size
#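 Chicken DT40 Tdp1-/- cells stably complemented with human TDP1 were seeded at 400 cells/well with DMSO in place of 20 nM camptothecin. After compound pinning, cells grew at least 48 hr at 37 °C; viability read by CellTiter-Glo luminescence.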
# DT40 TDP1 CPT: growth inhibition of DT40 Tdp1-/-;hTDP1 cells with camptothecin (screen for TDP1 inhibitors). 12% of 420,000 active. Potency, µM (highest dose often 46.2 µM), without a hit: top-dose activity change, negative = growth inhibition, actives largely listed as inhibitors. chicken DT40 Tdp1-/-;hTDP1 cells + 20 nM CPT, ATP luminescence, 48 h; note: potency is the fitted concentration of half-maximal effect; % is set by controls: 0 for no effect and ±100 for the full control effect; nearly all actives have a fitted effect of over 55% in size
#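 Cell growth measured by CellTiter-Glo luminescence after a minimum 48 h, 37 C compound exposure with 20 nM CPT in Tdp1-knockout DT40 cells stably expressing hTDP1, seeded 400/well; qHTS titration format.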
# IL1B secr inh: inhibitors of inflammasome signaling (IL-1 beta secretion) | THP-1 LPS/ATP IL-1B secretion, AlphaLISA, 16 h; stronger effect = lower value | activity change, % at 57.5 µM | 4.7% of 360,000 active; in the data active = activity change below about -50%; inconclusive = mostly about -30% to -49%; note: % is set by controls: 0 for no effect and ±100 for the full control effect
#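 THP-1 cells pretreated 1 hr with compounds (up to 57.5 uM final), then stimulated with LPS (250 ng/mL final) plus ATP (1.25 mM final); secreted IL-1B measured by AlphaLISA after 16 hr, decreased signal indicating inhibition.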
# DRD3 agonist: agonists of human D3 dopamine receptor; P35462; D3R DiscoveRx beta-arrestin cells, luminescence, 90 min; 0.58% of 410,000 active; max activation, %; AID 652048; in the data active = max activation above about 30%; note: 0% is about no effect
#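 Agonist mode: compounds and dopamine controls were applied to plated cells for 90 min at 37 degrees C after an overnight attachment at 1500 cells/well. Luminescent read-out followed 30 - 60 minutes at room temperature with DiscoveRx detection reagent.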
# D3 antag: D3 dopamine receptor (human) antagonism | P35462 | D3R cells, DiscoveRx beta-arrestin luminescence, antagonist mode; stronger effect = lower value | max response, negative = inhibition, % | 2.5% of 360,000 active | AID 652054; in the data active = max response below about -50%; inconclusive = no clear call, values can overlap the other calls; note: % is set by controls: 0 for no effect and ±100 for the full control effect
#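 Cells plated overnight at 1500 cells/well, then exposed to library compounds with dopamine controls for 90 minutes at 37 degrees C. DiscoveRx reagent added for 30–60 minutes at room temperature; luminescence read, quantitative HTS format.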
# Starred values were filed as active, the others as inactive; ? = inconclusive; nt = no result given. Unless noted, calls come from the whole dose curve; as a rule, active = well fitted inhibition curve with a large enough effect; inconclusive = small, poorly fitted or top-dose-only effect; inactive = flat fitted curve, though single readings scatter.
SMILES,ClpP mod,DT40 TDP1 no CPT,DT40 TDP1 CPT,IL1B secr inh,DRD3 agonist,D3 antag
Cc1ccc2[nH]c(CSc3nnc(NC(=O)c4ccccc4F)s3)cc(=O)c2c1,2%,10µM*,10µM*,nt,-8,nt
CC(=O)c1ccc(N2CCN(C(=O)CCCn3c(=O)[nH]c4ccc(Br)cc4c3=O)CC2)cc1,-11%,13µM*,15µM*,-30,1,60
COc1ccc(-c2nc(CS(=O)CC(=O)NC3CCCC(C)C3C)c(C)o2)cc1OC (stereo not drawn),4%,-15%,-30%,0,-1,-19
COc1ccccc1N1CCN(C(=O)C2CCN(S(=O)(=O)c3ccc4c(c3)CC(C)N4C(C)=O)CC2)CC1 (stereo not drawn),2%,12µM*,?,22,-5,19
CCNC(=O)OCCC12CC3CC(CC(C3)C1)C2,5%,?,?,15,-1,-1
CCCCN1C(=O)CN(C2CCCCCC2)C(=O)C1c1ccc(OCCC)c(OC)c1 (stereo not drawn),0%,?,12µM*,nt,13,nt
COc1ccccc1C(C)NC(=O)c1ccccc1SCC(=O)N1CCCC1 (stereo not drawn),-3%,-19%,-12%,6,-16,-23
CSc1nc2ccc(NC(=O)c3c(-c4ccccc4)noc3C)cc2s1,nt,?,-3%,-65*,4,28
COc1ccccc1N1CCN(c2ncnc3n[nH]c(Br)c23)CC1,1%,?,?,16,6,2
CCC(CC)N1CCN(Cc2nc3ccc([N+](=O)[O-])cc3c(=O)n2-c2ccccc2F)CC1,nt,?,5%,58,8,-3
C/C(=N\OCC(=O)N/N=C/c1ccccc1O)c1cccs1,-14%,4.6µM*,4.1µM*,247,-2,-2
Cc1ccc(-c2noc(C3CCCN(C(=O)c4c(F)cccc4F)C3)n2)cc1 (stereo not drawn),1%,21µM*,?,-17,22,-70*
Cc1c(Cl)cccc1NC(=O)CCN1CCOCC1,1%,-2%,-14%,1,9,-3
CC(=O)c1ccc(N2CCN(C(=O)CCCCn3c(=O)[nH]c4ccccc4c3=O)CC2)cc1,-5%,16µM*,13µM*,nt,0,nt
Cc1ccsc1/C=N/NC(=O)c1nnn(-c2nonc2N)c1-c1ccc2c(c1)OCO2,-5%,-18%,?,-52*,-8,-26
N=c1n(CCN2CCCCC2)c2ccccc2n1CC(O)c1cccc(Br)c1 (stereo not drawn),-19%,16µM*,15µM*,-6,-20,-15
CCOC(=O)c1c(C)oc2nc(C)nc(NCc3ccc(C)cc3)c12,-3%,?,-99%,nt,0,nt
CCOC(=O)c1cc(-c2ccccc2)n(-c2cccc(C(=O)Nc3ccc(F)c(F)c3)c2)c1C,?,-104%,?,nt,3,nt
CC(C)(C)NC(=O)CN1C(=O)c2cccc3cccc1c23,-2%,-28%,5%,-4,2,-2
CCOc1ccc(CCN2C(=O)C(=O)N([C@@H](Cc3ccccc3)CN3CCC[C@@H]3CN3C(=O)C(=O)NC[C@@H]3Cc3ccc(O)cc3)C[C@@H]2Cc2ccccc2)cc1,-4%,11%,-5%,3,7,2
CN(C)CC1CCC/C(=C/c2ccc(Cl)cc2)C1=O (stereo not drawn),2%,0.58µM*,0.52µM*,-24,6,-13
Cc1ccc(C)c(-n2cc(CNCCc3cnccn3)c(-c3ccccc3)n2)c1,-2%,?,?,?,-12,2
CC(=O)Nc1cccc(NC(=O)CSc2ncc(C(=O)Nc3ccccc3)c(=O)n2C)c1,nt,8.2µM*,5.8µM*,-100*,-4,-23
CCc1ccc(NC(=O)CSC2=Nc3ccccc3C3=NC(CCC(=O)NCc4ccccc4)C(=O)N23)cc1 (stereo not drawn),45%,23µM*,?,nt,-10,nt
COc1ccc(N2CCN(C(=O)c3nc(-c4ccc(Cl)cc4)n4c3CCCCC4)CC2)cc1,-1%,21µM*,?,nt,7,nt
CCN(C(=O)COc1cc(=O)n(CC)c2ccccc12)c1cc(Cl)ccc1OC,-4%,21µM*,?,16,-1,14
